Data on 13 compounds can be found in PubChem BioAssay (NCI).

The structures appear in SMILES notation. About 83,000 compounds went through this panel and 20% of them were active in at least one assay; those are over-represented in the sample as a whole.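 48-hour exposure, single concentration, 96-well plates; percent growth endpoint where 0 means no net growth. Active: below 10.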 Values without a mark were called inactive. Calls of active or inactive are those of the source.

Test systems include DU-145 prostate; K-562 leukemia; MALME-3M melanoma; MDA-MB-231 breast; RXF 393 renal; SF-268 CNS; SF-295 CNS; SF-539 CNS; UACC-257 melanoma; M14 melanoma.
What all share (experiment): NCI-60 one-dose screen, 48 h (100 = growth as untreated, 0 = no growth, -100 = all killed)
Settings in all cases: 10 µM unless noted

On to `O=c1[nH]cc(N(CCCl)CCCl)c(=O)[nH]1`, for which the growth in the test with DU-145 prostate is 52.4%; with K-562 leukemia, 83%; with MALME-3M melanoma, 62.5%; with MDA-MB-231 breast, 95.2%; in the test with RXF 393 renal, 68.6%; with SF-268 CNS, 52%. The growth was 49.6% with SF-295 CNS, 46.2% in the test on SF-539 CNS, 62% with UACC-257 melanoma and 73.5% with M14 melanoma.

As for `CC(=O)O[C@H](C[C@H](C(C)C)N(C)C(=O)[C@@H](NC(=O)[C@H]1CCCCN1C)C(C)C)c1cccc(C(=O)N[C@@H](Cc2ccccc2)C[C@H](C)C(=O)O)n1`, the growth in the test with DU-145 prostate was 0.44% (active); in the test on K-562 leukemia, 7.66% (active); in the test on MALME-3M melanoma it was 74.3%; in the test with MDA-MB-231 breast it was 11.8%; in the test on RXF 393 renal it was 34.5%; in the test with SF-268 CNS it was 23.1%. Also, the growth was 5.65% (active) in the test on SF-295 CNS, -2.97% (active) with SF-539 CNS, 48.4% with UACC-257 melanoma and 1.68% (active) with M14 melanoma.

Regarding `C=COC(=O)CCN1CC1`, the growth with DU-145 prostate is 113%; with K-562 leukemia, 111%; with MALME-3M melanoma, 112%; with MDA-MB-231 breast, 103%; in the test with RXF 393 renal, 111%; with SF-268 CNS, 106%. Also, the growth in the test on SF-295 CNS was 101%; in the test with SF-539 CNS, 103%; with UACC-257 melanoma, 105%; with M14 melanoma, 102%.

Take `CC(C)[C@@H]1NC(=O)[C@]2(C)CSC(=N2)c2csc(n2)CNC(=O)C[C@@H](/C=C/CCS)OC1=O`: the growth in the test on DU-145 prostate is 8.24% (active); in the test on K-562 leukemia, 8.34% (active); with MALME-3M melanoma it was 21.4%; with MDA-MB-231 breast, 12%; in the test with RXF 393 renal, -57.7% (active); with SF-268 CNS, 11.3%. In addition, the growth in the test with SF-295 CNS is 6.21% (active); in the test on SF-539 CNS it was 21%; in the test with UACC-257 melanoma, -42.5% (active); with M14 melanoma it was 10.1%.

On to `Clc1ccc(N2COOC3(OOC2)C2CC4CC(C2)CC3C4)cc1`, for which the growth is 85% in the test on DU-145 prostate; 29.9% with K-562 leukemia; 26.3% in the test on MALME-3M melanoma; 82.9% in the test on MDA-MB-231 breast; 101% in the test with RXF 393 renal; 58.1% with SF-268 CNS. Besides, the growth in the test with SF-295 CNS is 70.6%; in the test with SF-539 CNS, 23.5%; with UACC-257 melanoma it was 85.8%; in the test with M14 melanoma, 65.9%.

Regarding `COc1ccc(NC([Se])=NC23CC4CC(CC(C4)C2)C3)cc1`, the growth with DU-145 prostate was 2.16% (active); in the test with K-562 leukemia, 12.3%; in the test with MALME-3M melanoma, -18.5% (active); in the test on MDA-MB-231 breast, -44.4% (active); with RXF 393 renal it was -41% (active); in the test with SF-268 CNS, 38.5%. Moreover, the growth in the test with SF-295 CNS was -23.6% (active); in the test with SF-539 CNS it was -6.89% (active); with UACC-257 melanoma it was -45.5% (active); in the test on M14 melanoma it was -6.57% (active).

For the compound `COc1ccc(/C=C\c2cc(OC)c(OC)c(OC)c2)c(NS(=O)(=O)c2ccc(Cl)cc2)c1O`, the growth is -13.3% (active) with DU-145 prostate; 9.26% (active) in the test with K-562 leukemia; 58% in the test with MALME-3M melanoma; 8.54% (active) in the test with MDA-MB-231 breast; 37.2% in the test with RXF 393 renal; 16.2% in the test on SF-268 CNS. The growth is 0.936% (active) in the test on SF-295 CNS, 2.9% (active) with SF-539 CNS, 39.1% with UACC-257 melanoma and 12.8% in the test with M14 melanoma.

For the compound `C[C@@H]1C[C@@]2(C)[C@@H](CC[C@@H]3[C@@H]2CC[C@]2(C)C(=O)CC[C@@H]32)CC1=O`, the growth was 108% with DU-145 prostate; 93.1% in the test on K-562 leukemia; 118% with MALME-3M melanoma; 103% with MDA-MB-231 breast; 49.7% in the test on RXF 393 renal; 102% in the test with SF-268 CNS. Moreover, the growth in the test with SF-295 CNS was 90.7%; in the test with SF-539 CNS, 95%; in the test with UACC-257 melanoma, 113%; with M14 melanoma it was 96.9%.

For the compound `O=C(Nc1ccncc1F)c1cn(CC2CC2)c2ccccc12`, the growth in the test on DU-145 prostate was 114%; in the test on K-562 leukemia, 95.7%; with MALME-3M melanoma, 119%; in the test with MDA-MB-231 breast, 109%; in the test on RXF 393 renal it was 103%; in the test with SF-268 CNS, 105%. In addition, the growth in the test with SF-295 CNS is 100%; in the test on SF-539 CNS it was 110%; in the test on UACC-257 melanoma, 108%; in the test with M14 melanoma, 108%.

Take `CCC(O)(CN)c1ccccc1` (stereo not given): the growth was 107% in the test on DU-145 prostate; 107% in the test on K-562 leukemia; 101% with MALME-3M melanoma; 101% in the test on MDA-MB-231 breast; 110% in the test with RXF 393 renal; 100% in the test with SF-268 CNS. For the same compound, the growth in the test on SF-295 CNS was 92.6%; with SF-539 CNS, 99%; in the test with UACC-257 melanoma, 91.9%; in the test on M14 melanoma, 95%.

Take `C=CC[PH+](c1ccccc1)c1ccccc1.C=CC[PH+](c1ccccc1)c1ccccc1.[Cl][Pt][Cl]`: the growth in the test with DU-145 prostate was 71.7%; in the test with K-562 leukemia, 0.456% (active); with MALME-3M melanoma, -26.4% (active); in the test with MDA-MB-231 breast it was 41.8%; in the test on RXF 393 renal, -16.6% (active); with SF-268 CNS, 95.5%. Also, the growth in the test with SF-295 CNS is 89.8%; in the test with SF-539 CNS, 68%; with UACC-257 melanoma it was 80%; in the test with M14 melanoma it was 51.9%.

Take `COc1cc2ncnc(Nc3ccc(F)c(Cl)c3)c2cc1OCC(=O)N1CCN(C)CC1`: the growth in the test with DU-145 prostate was 62.6%; in the test with K-562 leukemia, 82.8%; in the test on MALME-3M melanoma it was 96.5%; with MDA-MB-231 breast, 94.7%; in the test with RXF 393 renal, 88.8%; with SF-268 CNS, 73.6%. Further, the growth in the test on SF-295 CNS was 92.8%; in the test with SF-539 CNS, 98.2%; with UACC-257 melanoma it was 104%; in the test on M14 melanoma it was 97.5%.

As to `C[C@@H]1CCC2[C@@H](C)[C@H](OC(=O)CCC(=O)NCCNC(=O)Cc3cc(=O)oc4cc(N(C)C)ccc34)O[C@@H]3O[C@]4(C)CC[C@@H]1C23OO4` (stereo not given in full), the growth with DU-145 prostate is 94%; in the test on K-562 leukemia, 13.6%; in the test on MALME-3M melanoma it was 49.6%; with MDA-MB-231 breast it was 77%; in the test with RXF 393 renal it was 61.7%; in the test on SF-268 CNS, 56.7%. Also, the growth is 41.8% in the test on SF-295 CNS, 55.4% in the test with SF-539 CNS, 59.1% with UACC-257 melanoma and 38.4% in the test on M14 melanoma.
